Assay [1] can be described thus: qHTS assay for small molecules that induce genotoxicity in human embryonic kidney cells expressing luciferase-tagged ATAD5 (AID 651632). Further: nearly all actives have a fitted effect of over 15% in size. The essentials: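 ATAD5-luc HEK293T, 2,000 cells/well; cpd or DMSO pin-transferred; 16 hr, 37C/5% CO2; Amplite 30 min RT; luminescence.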
Background: qHTS replaces the single test concentration by a dilution series.

Assay [2] in a line: qHTS assay for small molecule agonists of the p53 signaling pathway - cell viability (AID 651633; calls by dose curve; further: nearly all actives have a fitted effect of over 30% in size; further: potency means the concentration at half of the fitted maximal effect). The essentials:
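Viability counter-read: CellTiter-Glo luminescence (30 min, room temperature) in the same p53RE-bla plates. These plates had been exposed to compounds for 16 h at 37 C.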

A short description of assay [3]: qHTS assay for small molecules that induce genotoxicity in human embryonic kidney cells expressing luciferase-tagged ATAD5 - cell viability (AID 651634; calls by dose curve; further: nearly all actives have a fitted effect of over 25% in size; further: potency means the concentration at half of the fitted maximal effect). The gist of the method: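 Fluorescence from CellTiter-Fluor, reporting protease activity within live cells, served as the viability read-out. HEK293T cells carrying luciferase-tagged ATAD5 had been treated with compound for 15.5 hr at 37C.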

Assay [4] can be described thus: qHTS assay for small molecule disruptors of the mitochondrial membrane potential - cell viability (AID 720634; calls by dose curve;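 further: human HepG2 liver cancer cells; series mostly up to about 83 µM; nearly all actives have a fitted effect of over 20% in size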). The essentials:
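Cells: HepG2, 2,000/well, attached overnight. Compound 1 hr, 37 C/5% CO2. +m-MPI dye, +CellTiter-Glo 30 min RT. Readout: luminescence (ATP).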

Assay [5] in a line: qHTS assay for small molecule disruptors of the mitochondrial membrane potential (AID 720635). Further: potency means the concentration at half of the fitted maximal effect. The gist of the method:
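Mitochondrial membrane potential tracked with Mito-MPS dye, red aggregates (ex 540/em 590 nm) against green monomers (ex 490/em 535 nm). Compound treatment 1 hr at 37C, dye 30 min in HepG2.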

The nature of assay [6]: qHTS assay to test for compound auto fluorescence at 590 nm (red) in HepG2 cells (AID 720674). The gist of the method: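 We screened compounds on adherent HepG2 cells, incubating them for an hour at 37 C in 5% CO2 before reading emission at 590 nm under 540 nm excitation; values reflect equivalence to Rose Bengal sodium fluorescence.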
Assay [7] can be described thus: qHTS assay to test for compound auto fluorescence at 460 nm (blue) in HEK293 cells (AID 720678). The gist of the method:
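Intrinsic compound fluorescence is recorded in live HEK293 cultures after overnight incubation at 37C, 5% CO2, using excitation 405 nm and emission 460 nm. Values are referenced to triamterene.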

Assay [8] in a line: qHTS assay to test for compound auto fluorescence at 590 nm (red) in HEK293 cells (AID 720679). The essentials:
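Red autofluorescence, HEK293 cells: 2,000 cells/well; attach 4-5 hr 37C; add 23 nL cpd or DMSO; incubate o/n 37C 5% CO2; read Ex540/Em590; Rose Bengal sodium reference.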

A short description of assay [9]: qHTS assay to test for compound auto fluorescence at 535 nm (green) in HepG2 cells (AID 720675).

Each structure is given as a SMILES string. Unmarked numbers belong to inactive results. Results filed as inconclusive are left out. Activity calls are given as the source filed them. Unless noted, the call rests on the fitted dose curve; in most records, active means well fitted curve in the direction sought with a large enough effect in the repeat runs; inconclusive means weak or mixed curves; inactive means no such curve, though single readings can be large; an effect the other way counts as inactive or inconclusive.
On the % scale 0 is the no-effect control and ±100 the full control effect.

Consider `Cn1c(=O)c2c(ncn2CC(O)CO)n(C)c1=O` (stereo unspecified), for which the Potency entry in [1], in assay [2], in assay [3], in assay [4] and in assay [5] was “inactive” each time. Further, in assay [6], the fluorescence, relative to Rose Bengal is 0.442% [at 18.6 µM]. For the same molecule, in [7], the fluorescence, % of triamterene is -0.206% [at 18.6 µM]. Besides, the fluorescence, % of fluorescent control in assay [8] was -0.424% [at 18.6 µM].
For `CC(=O)OCCc1ccccc1`, the Potency entry in assay [1], in assay [2], in assay [3], in assay [4], in assay [5] and in assay [7] was “inactive” throughout. Also, the call in assay [6], in assay [9] and in assay [8] was inactive.
For the molecule `CC(=O)SCc1ccco1`, the Potency result in assay [1], in [2], in assay [3], in assay [4], in [5] and in [7] was “inactive” throughout. Besides, the call in assay [6], in assay [9] and in assay [8] was inactive.
Consider `Cn1sccc1=O`, for which the Potency entry in [1], in assay [2], in [3], in [4] and in [7] was “inactive” in each case. Moreover, the Potency in [5] was 61.1 µM (active). Further, the result in assay [6] and in [8] was inactive.
Regarding `CC(C(=O)O)c1ccc(-c2ccccc2)c(F)c1` (stereo unspecified), the Potency entry in assay [1], in [2], in assay [3], in assay [4] and in [7] was “inactive” throughout. Besides, the molecule was called inactive in assay [6], in assay [9] and in [8].
Consider `CCOc1ccc2[nH]cc(C(=O)NCc3ccccc3)c(=O)c2n1`, for which the Potency entry in [1], in assay [2], in assay [3], in assay [4] and in [7] was “inactive” in each case. In [5], the Potency was 8.63 µM (active). In addition, the molecule was classed as inactive in assay [6], in assay [9] and in assay [8].
For the molecule `O=C(Cl)c1c(Cl)cccc1Cl`, the Potency entry in assay [1], in assay [2], in assay [3], in assay [4], in assay [5] and in assay [7] was “inactive” throughout. The result in assay [6], in [9] and in assay [8] was inactive.
`CCCCCCCCCCCCCCCCCBr`: the Potency entry in [1], in [2], in [3] and in [4] was “inactive” in each case. The fluorescence, relative to Rose Bengal in assay [6] was -0.244% [at 18.6 µM]. Also, the fluorescence, % of fluorescein control in assay [9] was -0.0441% [at 18.6 µM].
For the molecule `CCOC(=O)C1=NN(c2ccccc2)C(=O)C1`, the Potency result in assay [1], in assay [2], in assay [3], in [4] and in [7] was “inactive” each time. The molecule was classed as inactive in [6], in [9] and in assay [8].
In the case of `O=C(O)[C@@H]1[C@H]2C[C@H]3c4[nH]c5ccccc5c4CCN3C[C@@H]2CC[C@@H]1O`, the Potency entry in assay [1], in assay [2], in assay [3] and in assay [4] was “inactive” each time. In addition, in assay [5], the Potency was 11.4 µM (active). Besides, in assay [6], the fluorescence, relative to Rose Bengal is 0.127% [at 18.6 µM]. The fluorescence, % of triamterene in assay [7] was 4.22% [at 18.6 µM]. Further, the fluorescence, % of fluorescent control in assay [8] was -0.335% [at 18.6 µM].
As to `COC(=O)CSc1cc(N=c2sc(=O)n3n2CCCC3)c(F)cc1Cl`, the Potency result in assay [1], in assay [2], in assay [3], in assay [4] and in assay [7] was “inactive” throughout. For the same molecule, the molecule was called inactive in assay [6], in [9] and in assay [8].
For the molecule `CCCCC(CC)(CO)CO`, the Potency entry in assay [1], in [2], in assay [3], in assay [4] and in assay [7] was “inactive” each time. In addition, the outcome in assay [6] and in assay [9] was inactive.
With `CCOc1nc2cccc(C(=O)O)c2n1Cc1ccc(-c2ccccc2-c2nn[nH]n2)cc1`, the Potency entry in assay [1], in [3] and in assay [4] was “inactive” in each case. Moreover, the Potency in assay [2] is 29.8 µM (active); in assay [5], 8.41 µM (active). Further, the result in assay [6] and in assay [8] was inactive.
`COC(=O)C(C)=O`: the Potency result in [1], in [2], in assay [3], in assay [4] and in assay [7] was “inactive” throughout. For the same molecule, the outcome in [6], in assay [9] and in assay [8] was inactive.
Regarding `CCOC(=S)SSC(=S)OCC`, the Potency entry in [1], in assay [2], in assay [3], in [4], in assay [5] and in [7] was “inactive” throughout. Further, the molecule was called inactive in assay [6], in assay [9] and in assay [8].
`COc1cc(C(C)(C)C)c(O)c(C(C)(C)C)c1`: the Potency result in assay [1], in assay [2], in assay [3] and in assay [4] was “inactive” throughout. The Potency in assay [5] was 27.3 µM (active). Besides, the molecule was called inactive in assay [6], in [9] and in assay [8].
Turning to `CC(C)NCC(O)COc1ccc(CC(N)=O)cc1` (stereo unspecified), the Potency result in assay [1], in assay [2], in assay [3], in assay [4] and in assay [7] was “inactive” each time. Moreover, the outcome in assay [6] and in assay [9] was inactive.
For `CC(C)NCC(O)c1cc(O)cc(O)c1` (stereo unspecified), the Potency entry in [1], in assay [2], in assay [3], in [4], in assay [5] and in [7] was “inactive” throughout. In addition, the molecule was classed as inactive in [6] and in assay [8].
With `CC/C(=C\C(=N/O)C(N)=O)C(C)[N+](=O)[O-]` (stereo unspecified), the Potency entry in assay [1], in assay [2], in [3], in assay [4], in assay [5] and in [7] was “inactive” in each case. Also, the outcome in assay [6], in assay [9] and in assay [8] was inactive.
As to `C=C(C)C(=O)OCCOc1ccccc1`, the Potency entry in assay [1], in [2], in assay [3], in [4] and in assay [7] was “inactive” throughout. Further, the outcome in assay [6] and in assay [9] was inactive.
For `CNS(=O)(=O)Cc1ccc2[nH]cc(CCN(C)C)c2c1`, the Potency result in assay [1], in assay [2], in assay [3] and in [4] was “inactive” each time. Also, the Potency in assay [5] was 29.8 µM (active). Moreover, the molecule was classed as inactive in assay [6], in assay [9] and in assay [8].
Consider `COC(Cc1ccccc1)OC`, for which the Potency result in assay [1], in assay [2], in assay [3], in assay [4] and in assay [7] was “inactive” in each case. The result in assay [6] and in assay [9] was inactive.
Take `CCc1nn(C2CCCCC2)c2cc(C3(C#N)CCC(C(=O)O)CC3)ccc12` (stereo unspecified): the Potency result in assay [1], in [2], in assay [4] and in assay [7] was “inactive” in each case. In addition, the Potency in assay [3] was 27.3 µM (active). The outcome in [6], in [9] and in assay [8] was inactive.
`CCN(CC)C(C)CN1c2ccccc2Sc2ccccc21` (stereo unspecified): the Potency entry in assay [1], in [2], in [3], in assay [4] and in assay [5] was “inactive” each time. In addition, in [6], the fluorescence, relative to Rose Bengal was 0.373% [at 18.6 µM]. The fluorescence, % of fluorescein control in assay [9] is 0.0339% [at 18.6 µM]. Besides, the fluorescence, % of triamterene in assay [7] was -0.0331% [at 18.6 µM]. Moreover, the fluorescence, % of fluorescent control in assay [8] was -0.0946% [at 18.6 µM].
Consider `COCCOCCOCCOCCOC`, for which the Potency result in assay [1], in assay [2], in assay [3], in assay [4], in assay [5] and in [7] was “inactive” each time. Moreover, the call in assay [6], in assay [9] and in [8] was inactive.
Take `N#Cc1c(F)cccc1F`: the Potency entry in [1], in [2], in [3], in [4] and in [7] was “inactive” throughout. Besides, the outcome in assay [6] and in [9] was inactive.
In the case of `CCCCOCCOCCOCCOCCO`, the Potency result in assay [1], in assay [2], in assay [3], in assay [4] and in assay [5] was “inactive” in each case. In addition, the call in assay [6], in assay [9] and in assay [8] was inactive.

(Values after PubChem BioAssay (Tox21).)
